About 6,000 (1.7%) of roughly 350,000 compounds were called active. Inconclusive results (about 5%) are left out. Only a selection was taken, and actives are over-represented in it overall. A number with no mark means an inactive call. Cut-off read from the data, not from the text of the source: active = CPE inhibition above about 20% (passing the limit was not always enough); inconclusive = no clear call, values can overlap the other calls; tested in BHK-21 cells.
Experiment: inhibitors of DENV2 cytopathic effect, primary screen, cell-based, plate reader, single concentration (AID 651640);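 note: 0% = median of neutral control wells and 100% = median of positive control wells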
Conditions: DENV2-infected cells, cytopathic effect rescue, at 9.99 µM, hits give high values

SMILES	CPE inhibition
COC(=O)C1[C@H]2SC(C)(C)C(C(=O)OC)N2C(=O)N1Cc1nc2ccccc2s1 (stereo partly drawn)	38.1% (active)
C[C@H]1CN([C@@H](C)CO)C(=O)c2cc(NS(=O)(=O)c3cccs3)ccc2O[C@@H]1CN(C)C(=O)Nc1cccc2ccccc12	-2.31%
COC(=O)[C@@]1(CCS(=O)(=O)c2ccccc2)N=C(c2ccc(OCCCO)cc2)O[C@H]1c1ccccc1N=[N+]=[N-]	-1.34%
C[C@@H]1CN([C@H](C)CO)C(=O)c2cc(NS(=O)(=O)c3cccs3)ccc2O[C@@H](C)CCCCO[C@@H]1CN(C)S(=O)(=O)c1ccc(Cl)cc1	22.8% (active)
C[C@@H]1CN([C@@H](C)CO)C(=O)c2cccc(NS(=O)(=O)c3ccc(F)cc3)c2O[C@@H]1CN(C)Cc1ccc(C(=O)O)cc1	49.4% (active)
CCCC(=O)Nc1ccc2c(c1)OC[C@H](C)N(C(=O)CC)C[C@H](C)[C@@H](OC)CN(C)C2=O	25.3% (active)
Cc1c(C(=O)NCCCc2ccccc2)cccc1[N+](=O)[O-]	4.47%
CCOC(=O)[C@H]1[C@H]2COc3cc(OC)ccc3[C@@H]2N2C(=O)CN(Cc3ccc(Cl)cc3)C(=O)[C@@]12C	-5.6%
CC(=O)NCCNC(=O)c1cc(-c2cccc3ccccc23)nc2ccccc12	2.13%
CCCNC(=O)C[C@@H]1CC[C@@H]2[C@H](COc3ccc(NC(=O)C4CCOCC4)cc3C(=O)N2C)O1	11.7%
CCCNC(=O)N1[C@@H]2CN(C)c3ccccc3[C@@H]2[C@@H]1CO	-0.141%
CN(C)CC(=O)N[C@@H]1CC[C@@H](CCn2cc(C3CC3)nn2)O[C@H]1CO	13.8%
O=C(N[C@H]1CC[C@H](CCn2cc(-c3ccccc3F)nn2)O[C@@H]1CO)c1ccc2c(c1)OCO2	6.43%
O=C(CN1CCOCC1)N[C@H]1CC[C@@H](CCNS(=O)(=O)c2ccccc2F)O[C@H]1CO	1.76%
CC(Oc1ccccc1)C(=O)Nc1c2c(nn1-c1ccccc1)CS(=O)C2 (stereo not drawn)	2.29%
C[C@@H]1CCCCO[C@H](CN(C)CC2CCCCC2)[C@H](C)CN([C@H](C)CO)C(=O)c2cc(NS(=O)(=O)c3ccc(F)cc3)ccc2O1	-1.47%
CC1CC(C)(C)NC(=S)N1CCC(=O)N1CCN(Cc2ccccc2)CC1 (stereo not drawn)	16.6%
COc1ccc2c3c(n(C)c2c1)[C@@H](CO)N(CC1CC1)CC31CN(C(=O)Nc2c(C)noc2C)C1	7.58%
CS(=O)(=O)N1[C@H](C#N)[C@H](c2ccc(C#CC3CCCC3)cc2)[C@H]1CO	28.9% (active)
COc1ccc(NC(=S)Nc2ccc(S(N)(=O)=O)cc2)c(C)c1	5.31%
CN1CCN(CC(=O)Nc2cccc([N+](=O)[O-])c2)CC1	-4.21%
CNC[C@@H]1Oc2cc(C#CCC3CCCC3)ccc2S(=O)(=O)N([C@H](C)CO)C[C@H]1C	18.9%
C[C@H]1CN([C@@H](C)CO)C(=O)c2cccc(NC(=O)C3CCCCC3)c2O[C@H]1CN(C)C(=O)NC1CCCCC1	1.03%

SMILES	CPE inhibition
CCCCCCCCCCCCN1[C@@H](CC(C)=O)c2cc(F)cc(F)c2S1(=O)=O	37.7% (active)
COc1ccc(S(=O)(=O)N(C)C[C@@H]2OCCCC[C@H](C)Oc3ccc(NC(=O)NC4CCCCC4)cc3C(=O)N([C@H](C)CO)C[C@H]2C)cc1	-9.88%
NC1=NC[C@@H](Cc2ccc(O)cc2)N1CC1CCCCC1	2.56%
COc1ccc(/C=C/C(=O)OCC(=O)NCc2cccs2)cc1OC	-0.984%
COCC#Cc1cnc2c(c1)C(=O)N([C@@H](C)CO)C[C@H](C)[C@@H](CN(C)Cc1ccccc1)O2	7.93%
C/C=C/c1ccc2c(c1)O[C@@H](CN(C)C(=O)Cc1ccccn1)[C@@H](C)CN([C@H](C)CO)S2(=O)=O	3.81%
Clc1cccc2c1C1CC2CCN1Cc1ccccc1 (stereo not drawn)	-7.07%
CCC(=O)N(C)C[C@@H]1Oc2ncc(C3=CCCC3)cc2C(=O)N([C@H](C)CO)C[C@@H]1C	-6.55%
CC1(C)CN(Cc2cccnc2)C(=O)[C@H]1CC(=O)Nc1ccc(Br)cc1	30.1% (active)
CN1C(=O)c2cc(NC(=O)c3cnccn3)ccc2OC[C@@H]2O[C@H](CC(=O)O)CC[C@@H]21	0.738%
CNC(=O)C[C@@H]1CC[C@@H]2[C@@H](COc3ccc(NC(=O)c4ccc(F)cc4)cc3C(=O)N2C)O1	-2.03%
CNC[C@@H]1OCCCC[C@H](C)Oc2ccc(NC(=O)Nc3ccc(OC)cc3)cc2C(=O)N([C@H](C)CO)C[C@@H]1C	7.49%
O=C(NNC(=O)c1ccccc1O)c1ccccc1O	48.5% (active)
Cc1ccc(CN2CC(N3CCC(Cc4ccccc4)CC3)CS2(=O)=O)cc1 (stereo not drawn)	-8.76%
COc1ccccc1-c1cn(CC[C@@H]2CC[C@H](NC(=O)c3ccccc3F)[C@H](CO)O2)nn1	4.94%
C/C=C/c1cnc2c(c1)C(=O)N([C@H](C)CO)C[C@H](C)[C@@H](CN(C)C(=O)Nc1ccc(C(F)(F)F)cc1)O2	-8.88%
CCN(CC(=O)Nc1ccc(C)c(S(=O)(=O)N(C)C)c1)Cc1ccccc1	7.9%
COC(=O)C[C@@H]1C[C@H]2c3cc(NC(=O)CN(C)C)ccc3O[C@H]2[C@H](CO)O1	1.76%
Nc1ccccc1-c1cn(CC(=O)Nc2ccon2)nn1	15.8%
CCN1C(=O)[C@H]2[C@@H](c3ccccc3)N[C@]3(CCCN(Cc4ccc(C)cc4)C3=O)[C@H]2C1=O	-9.89%
C[C@@H]1CN([C@@H](C)CO)C(=O)c2cccc(NS(=O)(=O)c3ccc(Cl)cc3)c2O[C@@H]1CN(C)Cc1ccccc1	10.9%
O=C(c1cccnc1)N1CC(=O)N2[C@H](CO)[C@@H](c3ccc(-c4ccc(F)cc4)cc3)[C@@H]2C1	-0.715%
CC(C)CC#Cc1ccc([C@@H]2[C@@H](CO)N3C(=O)CN(C(=O)c4cnccn4)C[C@@H]23)cc1	-1.01%

SMILES	CPE inhibition
C[C@@H]1CN([C@H](C)CO)C(=O)c2cccc(NC(=O)c3cnccn3)c2O[C@@H]1CN(C)Cc1ccncc1	5.84%
O=C1CCC/C=C/C[C@@H](CC(=O)N(CCO)Cc2ccccc2)C(=O)NC[C@H](c2ccccc2)O1	85.4% (active)
COc1cccc(NC(=O)N(C)C[C@H]2Oc3cc(/C=C/c4ccccc4)ccc3S(=O)(=O)N([C@H](C)CO)C[C@@H]2C)c1	1.83%
CN1c2ccc(Br)cc2[C@@H]2[C@@H](CCN2C(=O)C2CCCC2)[C@H]1CO	99.1% (active)
COc1cccc(-c2ccc3c(c2)O[C@H](CN(C)C(=O)C2CCOCC2)[C@H](C)CN([C@H](C)CO)S3(=O)=O)c1	-2.8%
CC=Cc1ccc2n(c1=O)C[C@H]1[C@H](CO)[C@@H](C(=O)N3CCCCC3)N(Cc3ccccn3)[C@@H]21 (mixture of isomers)	14.3%
CS(=O)(=O)N1[C@@H](C#N)[C@H](c2ccc(C#CC3CCCCC3)cc2)[C@@H]1CO	-6.42%
Cc1noc(C)c1NC(=O)N(C)C[C@@H]1Oc2c(NC(=O)C3CCCCC3)cccc2C(=O)N([C@H](C)CO)C[C@@H]1C	-0.956%
COC(=O)C[C@H]1CC[C@H]2[C@@H](COc3ccc(NC(=O)C4CC4)cc3C(=O)N2C)O1	-4.57%
Cc1ccc(-c2ccc(CN3C(C)C(=O)N(Cc4cn(CCC5OCCCO5)nn4)CCS3(=O)=O)cc2)cc1 (stereo not drawn)	86.5% (active)
COc1cccc(NC(=O)CN(C)CC(=O)Nc2ccc3c(c2)CCC3)c1	4.15%
Cc1cccc(-c2ccc([C@@H]3[C@@H](CO)N4CCCCN(S(=O)(=O)c5cccs5)C[C@H]34)cc2)c1	32.7% (active)
COc1ccc2c3c([nH]c2c1)[C@H](CO)N(Cc1cccc(F)c1)CC31CCN(Cc2ccccn2)CC1	5.05%
COc1ccc(/C=C/C(=O)c2ccc(OC)cc2O)cc1	64.1% (active)
O=S(=O)(c1ccccc1)N1CC[C@@H]2[C@@H](CO)Nc3ccc(-c4ccccc4F)cc3[C@@H]21	16.3%
C[C@@H]1CN([C@H](C)CO)C(=O)Cc2cc(NC(=O)Nc3ccccc3)ccc2O[C@@H]1CN(C)Cc1ccc(C(F)(F)F)cc1	-6.47%
COc1ccccc1C(=O)NCCC(=O)NN1C(=O)NC2(CCCCC2)C1=O	0.164%
Cn1cnc(S(=O)(=O)N2C[C@H](O)COC[C@@H]3O[C@H](CC(=O)NCc4cccc(F)c4)CC[C@H]32)c1	-0.815%
C/C=C/c1cnc2c(c1)C(=O)N([C@@H](C)CO)C[C@@H](C)[C@@H](CN(C)C(=O)c1cnccn1)O2	2.38%
CCc1ccc(C(=O)CSc2nnc(C)c(=O)[nH]2)cc1	-2.63%
CCO[C@H]1OC(C(=O)O)=C[C@@H](C2CCCCC2)[C@@H]1CCCO	45.4% (active)
CCOc1ccc(C(=O)Nc2ccc(CN3CCOCC3)cc2)cc1Cl	29.8% (active)

Reference: PubChem BioAssay AID651640 (Broad Institute, 2012)
